Source: ChEMBL document CHEMBL4513146, “CO-ADD screening of Karazin Kharkiv National University (Ukraine) compounds”
Entries with a potency or affinity are not part of this list.

system: Cryptococcus neoformans; conditions: Concentration 32 ug.mL-1; ASSAY_TEST Inhibition of Fungal Growth; detection method Resazurin; Absorption (OD600-OD570); plate type 384well; NBS; CORNING #3640

| SMILES | Inhibition [%] |
| --- | --- |
| Cc1cc2nn(CC(=O)Nc3cccc(F)c3)c(=O)n2c(Nc2ccc(F)c(C)c2)n1 | -7 |
| CCc1cccc(NC(=O)Cn2nc3nc(N4CCCCCC4)ccn3c2=O)c1 | -9.37 |
| CC(C)c1ccc(Oc2nc3ccccc3n3c(=O)n(CC(=O)Nc4ccc5c(c4)OCO5)nc23)cc1 | -13.49 |
| Cc1cccc(N(C)C(=O)Cn2nc3cc(C)nc(Nc4ccc(F)c(C)c4)n3c2=O)c1 | -4.41 |
| CCc1nnc2c(=O)n(CC(=O)Nc3cc(Cl)ccc3Cl)c3ccccc3n12 | -19.25 |
| CCc1ccccc1NC(=O)Cn1nc2c(SC3CCCCC3)nccn2c1=O | -27.01 |
| Cc1ccc(-c2cc3c4nnc(SCC(=O)Nc5ccc(C#N)cc5)n4ccn3n2)cc1 | -27.44 |
| CCc1ccc(N(Cc2ccccc2F)S(=O)(=O)c2cccn3c(C)nnc23)cc1 | -9.4 |
| CCCCN(CC)c1ccc2nnc(CCc3nc(-c4ccc5c(c4)OCO5)no3)n2n1 | -4.25 |
| CCc1ccccc1Sc1nccn2c(=O)n(CC(=O)Nc3ccc(Br)cc3)nc12 | -1.52 |
| CC(C)c1nnc2c(=O)n(CC(=O)Nc3ccc(Br)cc3)c3ccccc3n12 | -6.21 |
| Cc1ccc(Oc2nccn3c(=O)n(CC(=O)Nc4ccc(Br)cc4)nc23)cc1 | -16.67 |
| CCc1cccc(NC(=O)Cn2nc3ccc(SC(C)(C)C)nn3c2=O)c1 | -23.79 |
| Cc1ccc(Cl)cc1NC(=O)CSc1nnc2c(=O)n(-c3ccccc3)ccn12 | -17.19 |
| O=C(Cn1nc2c3c4c(sc3ncn2c1=O)CCCC4)NCCc1ccc(Cl)cc1 | -14.7 |
| CC(C)(C)Sc1ccc2nn(CC(=O)Nc3ccc(Cl)cc3)c(=O)n2n1 | -24.82 |
| Cc1ccc(-c2ccc3nn(Cc4nc(-c5ccc(Cl)cc5)no4)c(=O)n3n2)cc1C | -12.88 |
| Cc1cc(C)c(NC(=O)Cn2nc3ccc(Sc4cccc(F)c4)nn3c2=O)c(C)c1 | -10.61 |
| Cc1cc(C)c(NC(=O)Cn2nc3c(SCc4ccc(Cl)cc4)nccn3c2=O)c(C)c1 | -17.24 |
| Cc1ccc(NC(=O)Cn2nc3c(Sc4ccccc4)nccn3c2=O)c(C)c1 | -10.8 |

| SMILES | Inhibition [%] |
| --- | --- |
| O=c1c2sccc2n2c(=O)n(Cc3ccc(Cl)cc3)nc2n1Cc1cccs1 | -17.8 |
| O=C(Cn1nc2ccc(SCc3ccc(Cl)cc3)nn2c1=O)Nc1ccc(F)c(F)c1 | -13.26 |
| Cc1cccc(NC(=O)Cn2nc3c(SC4CCCCC4)nccn3c2=O)c1C | -15.81 |
| Cc1ccc(-c2cc3c4nnc(SCC(=O)Nc5cccc(Cl)c5C)n4ccn3n2)cc1 | -8.53 |
| O=C(CCc1nnc2ccc(-c3ccc(Cl)cc3)nn12)NCc1ccc(F)cc1Cl | -15.23 |
| Cc1cc2nn(CC(=O)Nc3cc(F)ccc3C)c(=O)n2c(Nc2ccc(F)cc2)n1 | -4.58 |
| COc1ccc(CN(c2ccc(OC)cc2)S(=O)(=O)c2ccc3nnc(C)n3c2)cc1 | -1.1 |
| Cc1cccc(Oc2nccn3c(=O)n(CC(=O)Nc4cccc(C(F)(F)F)c4)nc23)c1C | -8.68 |
| O=c1n(Cc2ccc3c(c2)OCO3)nc2c(S(=O)(=O)N3CCCC3)cccn12 | -5.87 |
| COc1ccc(NC(=O)Cn2nc3c4cc(-c5ccc(C)c(C)c5)nn4ccn3c2=O)cc1OC | -30.03 |
| O=c1c2nn(Cc3cccc(Cl)c3)c(=O)n2ccn1-c1ccccc1 | -10.03 |
| COc1cc(NC(=O)Cn2nc3c(Oc4ccccc4)nccn3c2=O)cc(OC)c1 | -7.5 |
| CCc1nnc2c(S(=O)(=O)N(Cc3cccc(OC)c3)c3ccccc3)cccn12 | -9.71 |
| O=S(=O)(c1ccc2nncn2c1)N(Cc1ccccc1F)c1cccc(F)c1 | -8.33 |
| COc1ccccc1N1CCN(C(=O)Cn2nc3ccc(-c4ccc(C)c(C)c4)nn3c2=O)CC1 | -3.44 |
| COc1ccc(CNC(=O)CCc2nnc3ccc(-c4ccccc4)nn23)cc1OC | -12.03 |
| Cc1ccc(-c2cc3c4nnc(SCC(=O)Nc5ccccc5Br)n4ccn3n2)cc1 | -35.04 |
| COc1cccc(-n2ccn3c(SCC(=O)Nc4cc(Cl)ccc4OC)nnc3c2=O)c1 | -11.15 |
| O=C(Cn1nc2c3cc(-c4ccc(Cl)cc4)nn3ccn2c1=O)Nc1ccc(F)cc1 | -10.24 |
| O=C(Cn1nc2ccc(SC3CCCCC3)nn2c1=O)NCc1ccc(Cl)cc1 | -20.43 |
